We go through 40 compounds from PubChem BioAssay (EPA / NIEHS).

The term AC50 denotes the concentration giving half of the maximal activity seen.

Molecules are shown by their SMILES. Activity calls are given as the source filed them. Rule for the calls: active = hit-call score of the fitted dose curve at least 0.9, where 1 is the maximum; inactive = score below 0.9.

The assay is described as follows: APR_HepG2_CellLoss_1hr: Apredica 1-hour HepG2 Assay for Cell Loss (AID 2282668).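 Note: curves fitted both ways against DMSO so gain or loss of cells counts.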 The note with it: high-content imaging. How it is done: APR_HepG2_1hr is a cell-based, multiplexed-readout assay that uses HepG2, a human liver cell line, with measurements taken at 1 hour after chemical dosing in a 384-well plate.APR_HepG2_CellLoss_1hr is one of 10 assay component(s) measured or calculated from the APR_HepG2_1hr assay. It is designed to make measurements of cell number, a form of viability reporter, as detected with fluorescence intensity signals by HCS Fluorescent Imaging technology.Data from the assay component APR_HepG2_CellLoss_1hr was analyzed into 1 assay endpoint. This assay endpoint, APR_HepG2_CellLoss_1hr, was analyzed with bidirectional fitting relative to DMSO as the negative control and baseline of activity. Using a type of viability reporter, measures of all nuclear dna for gain or loss-of-signal activity can be used to understand the viability at the cellular-level. Furthermore, this assay endpoint can be referred to as a secondary readout, because this assay has produced multiple assay endpoints where this one serves a viability function. To generalize the intended target to other relatable targets, this assay endpoint is annotated to the cell cycle intended target family, where the subfamily is proliferation.
Cells were treated with dimethyl sulfoxide (DMSO) as a solvent control at a final concentration of 0.5% v/v or with compounds in DMSO with a resulting final DMSO concentration of 0.5% v/v. Compound treatment was done at concentrations of 0.39, 0.78, 1.56, 3.12, 6.24, 12.5, 25, 50, 100, and 200 uM in duplicate on each plate. Cells were treated with compounds for 1, 24, or 72 hr. Carbonyl […] m-chloro-phenylhydrazone (CCCP) and taxol were used as positive controls for mitochondrial function and cytoskeletal stability, respectively; DMSO served as the negative control for this experiment. Cells were fixed by the direct addition of 50 uL formaldehyde in Hank's Balanced Salt Solution (HBSS) to a final concentration of 3.7%. After incubation in the fixation medium for 30 min at room temperature (293-298 K), cells were rinsed twice with HBSS and treated with cell permeabilization buffer (16 uL of 0.5% Triton X-100) for 10 min at room temperature (293-298 K) before labeling. For mitochondrial membrane potential and mitochondrial measurements, pre-fixed cells were incubated with 50 uL of MitoTracker Red CMXRos (Invitrogen) at a concentration of 250 nM for 30 min before fixation. In the remaining cases, post-fixed cells were labeled by incubation with a multiplexed mixture of primary antibodies in HBSS for 60 min at room temperature (293-298 K) to detect immunoreactivity of c-Jun (1:500), phospho-histone H3 (1:100), phospho-histone H2A.x (1:200), p53 (1:400), alpha-tubulin (1:200) and Hoechst 33342 (2 ug/mL). Cells were labeled for multiplexed imaging on two separate plates: a) Hoechst 33342, MitoTracker Red, phospho-histone H3, and alpha-tubulin, and b) Hoechst 33342, phospho-histone H2A.x, and c-Jun. A final rinse with HBSS (50 uL) was performed before analysis. The primary and secondary antibodies for the proteins were phospho-histone H3 (rabbit anti-phospho-histone H3 and FITC-donkey anti-rabbit IgG), phospho-histone H2A.x (mouse anti-phospho-histone H2A.x and FITC-donkey anti-mouse IgG), c-Jun (rabbit anti-phospho-c-Jun and Cy3-donkey anti-rabbit IgG), p53 (sheep anti-p53 and Cy5-donkey anti-sheep IgG), alpha-tubulin (mouse anti-alpha-tubulin and Cy5-donkey anti-mouse IgG). These antibodies are available as the CellCiphr HepG2 assay kit (Millipore).Digital images of each well were captured using a Cellomics ArrayScan VTI (Thermo Scientific Cellomics) (0.8 NA objective, 0.63x optical coupler, and XF-93 filter set) at 20x magnification. The images were acquired using the autofocus feature of the ArrayScan instrument, which entails the following steps. First, the camera focuses on channel 1 (Hoechst 33342), where nuclei are identified. Second, a Z offset of 1 um is used for capturing mitochondria (MitoTracker Red). […]
Take `CC(C)NC(=O)N1CC(=O)N(c2cc(Cl)cc(Cl)c2)C1=O`: the result was inactive.
Still for that read-out and setting: to `COC(=O)c1c(C(F)F)nc(C(F)(F)F)c(C2=NCCS2)c1CC(C)C` belongs “inactive”; to `COCC(=O)N(c1c(C)cccc1C)C(C)C(=O)OC` (stereo not given), “inactive”.
In the case of `COc1ccc(-c2ccccc2)cc1NNC(=O)OC(C)C`, the outcome was inactive.
As for `Nc1cnn(-c2ccccc2)c(=O)c1Cl`, the call was inactive.
Turning to `CC(C)N1C(=O)N(c2ccccc2)CSC1=NC(C)(C)C`, the result was inactive.
Take `Cc1cc(C)nc(Nc2ccccc2)n1`: the compound was called inactive.
Turning to `COP(=O)(OC)O/C(C)=C/C(=O)N(C)C`, the outcome was inactive.
For `C=C(C)CN(CC)c1c([N+](=O)[O-])cc(C(F)(F)F)cc1[N+](=O)[O-]`, the outcome was inactive.
`COC(=O)N(C(=O)N1CO[C@@]2(C(=O)OC)Cc3cc(Cl)ccc3C2=N1)c1ccc(OC(F)(F)F)cc1`: the call was inactive.
For `CCOP(=S)(OCC)Oc1nc(Cl)n(C(C)C)n1`, the result was inactive.
For the compound `CN/C(=N\[N+](=O)[O-])NCc1cnc(Cl)s1`, the call was inactive.
In the case of `CCOP(=O)(OCC)Oc1nc(Cl)c(Cl)cc1Cl`, the compound was called inactive.
Turning to `O=C(O)c1c(Cl)ccc2cc(Cl)cnc12`, the result was inactive.
Still for that read-out and setting: for `C=CCOC(=O)C(C)(C)OC(=O)c1cc(-n2c(=O)cc(C(F)(F)F)n(C)c2=O)ccc1Cl` the value was “inactive”; for `CC(C)Oc1cccc(NC(=O)c2ccccc2C(F)(F)F)c1`, “inactive”.
Turning to `CCOc1cc(C(C)(C)C)ccc1C1COC(c2c(F)cccc2F)=N1` (stereo not given), the compound was called inactive.
Same read-out and setting: for `N#Cc1c[nH]cc1-c1cccc2c1OC(F)(F)O2` the value was “inactive”; for `Nc1c(Cl)c(F)nc(OCC(=O)O)c1Cl`, “inactive”.
`OC(c1ccc(Cl)cc1)(c1ccc(Cl)cc1)C(Cl)(Cl)Cl`: the AC50 is 89.3 µM (active).
On to `N#Cc1c(Cl)cccc1Cl`, for which the call was inactive.
On the same count and under the same terms, to `CCOc1nc(F)cc2nc(S(=O)(=O)Nc3c(Cl)cccc3Cl)nn12` belongs “inactive”; to `O=C(Nc1ccccc1-c1ccc(Cl)cc1)c1cccnc1Cl`, “inactive”; to `COCC(C)N(C(=O)CCl)c1c(C)csc1C` (stereo not given), “inactive”.
On to `CNC(=O)Oc1cccc2ccccc12`, for which the call was inactive.
The same measure, in the same setting: for `CC1(C)CCC(=Cc2ccc(Cl)cc2)C1(O)Cn1cncn1` (stereo not given) the value was “inactive”; for `CO/N=C(/C1=NOCCO1)c1ccccc1Oc1ncnc(Oc2ccccc2Cl)c1F`, “inactive”.
On the same count and under the same terms, to `Cc1ccc(N=CN(C)C=Nc2ccc(C)cc2C)c(C)c1` belongs “inactive”; to `CNC(=O)N(C)c1nnc(C(C)(C)C)s1`, “inactive”.
For `CSC(=O)c1c(C(F)F)nc(C(F)(F)F)c(C(=O)SC)c1CC(C)C`, the compound was classed as inactive.
With `CC(C)N1C(=O)c2ccccc2NS1(=O)=O`, the call was inactive.
For `CC1(C)C(C=C(Cl)Cl)C1C(=O)OC(C#N)c1cccc(Oc2ccccc2)c1` (stereo not given), the call was inactive.
The same measure, in the same setting: to `CCCCOCN(C(=O)CCl)c1c(CC)cccc1CC` belongs “inactive”; to `CCNP(=S)(OC)O/C(C)=C/C(=O)OC(C)C` (stereo not given), “inactive”; to `CC(C)Nc1nc(Cl)nc(NC(C)C)n1`, “inactive”.
On the same count and under the same terms, to `CC1(C)C(C(=O)OC(C#N)c2cccc(Oc3ccccc3)c2)C1(C)C` (stereo not given) belongs “inactive”; to `Clc1nc(Cl)nc(Nc2ccccc2Cl)n1`, “inactive”.
The same measure, in the same setting: to `CCCCC(O)(Cn1cncn1)c1ccc(Cl)cc1Cl` (stereo not given) belongs “inactive”.
With `Cn1c(-c2ccccc2)cc(-c2ccccc2)[n+]1C`, the call was inactive.
The same measure, in the same setting: to `CCN(CC)c1nc(C)cc(OP(=S)(OC)OC)n1` belongs “inactive”.
